# According to PubChem BioAssay AID1159580 (chemical genetic matrix, 2015):
# Hit rate of the full screen: of about 5,500 compounds, about 2,000 (36%) were called active. Roughly 18% stayed inconclusive and do not appear here. The list shows a part of the results. A number with no mark means an inactive call. Rule as the data show it: active = normalized growth mostly below about 0.91 (no sharp cut-off); inconclusive = no clear call, values can overlap the other calls; inactive = mostly above about 0.92.
# Experiment: chemical genetic growth profiling, strain panel (AID 1159580);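 also: tested at 20 µM; growth read once vehicle control cultures reached saturation at 30 °C; 1 = growth at the plate median or of vehicle wells; lower values mean less growth of the strain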
# Details: growth OD
smiles,measurement,setting,value
COP(=S)(OC)Oc1ccc([N+](=O)[O-])cc1,normalized growth,"S. cerevisiae deletion strains, locus YJR075W, strain HOC1, hits give low values",0.993
same,normalized growth,"S. cerevisiae deletion strains, locus YKL009W, strain mrt4, hits give low values",0.962
same,normalized growth,"S. cerevisiae deletion strains, locus YKL068W, hits give low values",0.987
same,normalized growth,"S. cerevisiae deletion strains, locus YKL085W, strain MDH1 (second series), hits give low values",0.978
same,normalized growth,"S. cerevisiae deletion strains, locus YKL085W, strain MDH1, hits give low values",0.978
same,normalized growth,"S. cerevisiae deletion strains, locus YKL160W, strain elf1, hits give low values",0.993
same,normalized growth,"S. cerevisiae deletion strains, locus YKL190W, strain CNB1, hits give low values",0.975
same,normalized growth,"S. cerevisiae deletion strains, locus YKR001C, strain vps1, hits give low values",0.982
same,normalized growth,"S. cerevisiae deletion strains, locus YKR026C, strain gcn3, hits give low values",0.995
same,normalized growth,"S. cerevisiae deletion strains, locus YKR091W, strain srl3, hits give low values",0.992
same,normalized growth,"S. cerevisiae deletion strains, locus YLL001W, strain dnm1, hits give low values",0.995
same,normalized growth,"S. cerevisiae deletion strains, locus YLL026W, hits give low values",0.993
same,normalized growth,"S. cerevisiae deletion strains, locus YLL041C, strain sdh2, hits give low values",1
same,normalized growth,"S. cerevisiae deletion strains, locus YLR027C, strain aat2, hits give low values",0.998
same,normalized growth,"S. cerevisiae deletion strains, locus YLR039C, strain RIC1, hits give low values",0.877
same,normalized growth,"S. cerevisiae deletion strains, locus YLR058C, strain SHM2, hits give low values",0.975
same,normalized growth,"S. cerevisiae deletion strains, locus YLR102C, strain apc9, hits give low values",0.974
same,normalized growth,"S. cerevisiae deletion strains, locus YLR113W, strain HOG1, hits give low values",0.916
same,normalized growth,"S. cerevisiae deletion strains, locus YLR221C, strain rsa3, hits give low values",0.974
same,normalized growth,"S. cerevisiae deletion strains, locus YLR258W, strain gsy2, hits give low values",0.99
same,normalized growth,"S. cerevisiae deletion strains, locus YLR262C, strain YPT6 (second series), hits give low values",0.927
same,normalized growth,"S. cerevisiae deletion strains, locus YLR262C, strain YPT6, hits give low values",0.915
same,normalized growth,"S. cerevisiae deletion strains, locus YLR268W, strain sec22, hits give low values",0.993
same,normalized growth,"S. cerevisiae deletion strains, locus YLR320W, strain mms22, hits give low values",0.944
same,normalized growth,"S. cerevisiae deletion strains, locus YLR330W, strain CHS5, hits give low values",0.989
same,normalized growth,"S. cerevisiae deletion strains, locus YLR342W, strain FKS1 (second series), hits give low values",0.998
same,normalized growth,"S. cerevisiae deletion strains, locus YLR342W, strain FKS1, hits give low values",0.981
same,normalized growth,"S. cerevisiae deletion strains, locus YLR357W, strain rsc2, hits give low values",1
same,normalized growth,"S. cerevisiae deletion strains, locus YLR370C, strain arc18, hits give low values",0.991
same,normalized growth,"S. cerevisiae deletion strains, locus YLR371W, strain rom2, hits give low values",0.975
same,normalized growth,"S. cerevisiae deletion strains, locus YLR384C, strain iki3, hits give low values",0.971
same,normalized growth,"S. cerevisiae deletion strains, locus YLR418C, strain cdc73, hits give low values",0.991
same,normalized growth,"S. cerevisiae deletion strains, locus YML016C, strain PPZ1, hits give low values",0.951
same,normalized growth,"S. cerevisiae deletion strains, locus YML032C, strain rad52, hits give low values",0.981
same,normalized growth,"S. cerevisiae deletion strains, locus YML120C, strain ndi1, hits give low values",1
same,normalized growth,"S. cerevisiae deletion strains, locus YML124C, strain tub3, hits give low values",0.99
same,normalized growth,"S. cerevisiae deletion strains, locus YMR058W, strain fet3, hits give low values",1
same,normalized growth,"S. cerevisiae deletion strains, locus YMR078C, strain ctf18, hits give low values",0.974
same,normalized growth,"S. cerevisiae deletion strains, locus YMR125W, strain sto1, hits give low values",0.995
same,normalized growth,"S. cerevisiae deletion strains, locus YMR129W, hits give low values",0.991
same,normalized growth,"S. cerevisiae deletion strains, locus YMR205C, strain PFK2, hits give low values",0.97
same,normalized growth,"S. cerevisiae deletion strains, locus YMR223W, strain ubp8, hits give low values",0.99
same,normalized growth,"S. cerevisiae deletion strains, locus YMR231W, strain pep5, hits give low values",0.978
same,normalized growth,"S. cerevisiae deletion strains, locus YMR263W, strain SAP30, hits give low values",0.985
same,normalized growth,"S. cerevisiae deletion strains, locus YMR307W, strain GAS1, hits give low values",1.03
same,normalized growth,"S. cerevisiae deletion strains, locus YNL067W, strain RPL9B, hits give low values",0.984
same,normalized growth,"S. cerevisiae deletion strains, locus YNL071W, strain lat1, hits give low values",0.934
same,normalized growth,"S. cerevisiae deletion strains, locus YNL128W, strain TEP1, hits give low values",0.96
same,normalized growth,"S. cerevisiae deletion strains, locus YNL153C, strain GIM3, hits give low values",0.998
same,normalized growth,"S. cerevisiae deletion strains, locus YNL183C, strain NPR1, hits give low values",0.954
same,normalized growth,"S. cerevisiae deletion strains, locus YNL209W, strain ssb2, hits give low values",0.993
same,normalized growth,"S. cerevisiae deletion strains, locus YNL233W, strain BNI4, hits give low values",0.977
same,normalized growth,"S. cerevisiae deletion strains, locus YNL248C, strain rpa49, hits give low values",0.983
same,normalized growth,"S. cerevisiae deletion strains, locus YNL250W, strain rad50, hits give low values",0.981
same,normalized growth,"S. cerevisiae deletion strains, locus YNL271C, strain bni1, hits give low values",0.98
same,normalized growth,"S. cerevisiae deletion strains, locus YNL298W, strain CLA4, hits give low values",0.977
same,normalized growth,"S. cerevisiae deletion strains, locus YNL307C, strain MCK1, hits give low values",0.984
same,normalized growth,"S. cerevisiae deletion strains, locus YNL322C, strain KRE1 (second series), hits give low values",0.99
same,normalized growth,"S. cerevisiae deletion strains, locus YNL322C, strain KRE1, hits give low values",0.986
same,normalized growth,"S. cerevisiae deletion strains, locus YNR049C, strain mso1, hits give low values",1.01
same,normalized growth,"S. cerevisiae deletion strains, locus YNR052C, strain pop2, hits give low values",0.984
same,normalized growth,"S. cerevisiae deletion strains, locus YOL006C, strain TOP1, hits give low values",0.885
same,normalized growth,"S. cerevisiae deletion strains, locus YOL012C, strain htz1",1.15
same,normalized growth,"S. cerevisiae deletion strains, locus YOL147C, strain pex11, hits give low values",0.994
same,normalized growth,"S. cerevisiae deletion strains, locus YOR001W, strain rrp6, hits give low values",1
same,normalized growth,"S. cerevisiae deletion strains, locus YOR061W, strain CKA2, hits give low values",0.964
same,normalized growth,"S. cerevisiae deletion strains, locus YOR069W, strain VPS5, hits give low values",0.994
same,normalized growth,"S. cerevisiae deletion strains, locus YOR070C, strain gyp1, hits give low values",1
same,normalized growth,"S. cerevisiae deletion strains, locus YOR080W, strain dia2, hits give low values",0.984
same,normalized growth,"S. cerevisiae deletion strains, locus YOR083W, strain WHI5, hits give low values",0.987
same,normalized growth,"S. cerevisiae deletion strains, locus YOR106W, strain vam3, hits give low values",0.947
same,normalized growth,"S. cerevisiae deletion strains, locus YOR136W, strain idh2, hits give low values",0.997
same,normalized growth,"S. cerevisiae deletion strains, locus YOR144C, strain elg1, hits give low values",0.987
same,normalized growth,"S. cerevisiae deletion strains, locus YOR184W, strain ser1, hits give low values",0.984
same,normalized growth,"S. cerevisiae deletion strains, locus YOR231W, strain MKK1, hits give low values",1
same,normalized growth,"S. cerevisiae deletion strains, locus YOR265W, strain rbl2, hits give low values",1.01
same,normalized growth,"S. cerevisiae deletion strains, locus YOR270C, strain vph1, hits give low values",0.658 (active)
same,normalized growth,"S. cerevisiae deletion strains, locus YOR290C, strain snf2, hits give low values",0.997
same,normalized growth,"S. cerevisiae deletion strains, locus YOR316C, strain cot1, hits give low values",0.967
same,normalized growth,"S. cerevisiae deletion strains, locus YPL051W, strain arl3, hits give low values",1.01
same,normalized growth,"S. cerevisiae deletion strains, locus YPL055C, strain LGE1, hits give low values",0.964
same,normalized growth,"S. cerevisiae deletion strains, locus YPL078C, strain atp4, hits give low values",0.999
same,normalized growth,"S. cerevisiae deletion strains, locus YPL106C, strain sse1, hits give low values",0.984
same,normalized growth,"S. cerevisiae deletion strains, locus YPL240C, strain hsp82, hits give low values",0.999
same,normalized growth,"S. cerevisiae deletion strains, locus YPL241C, strain CIN2, hits give low values",0.985
same,normalized growth,"S. cerevisiae deletion strains, locus YPL256C, strain CLN2, hits give low values",1.01
same,normalized growth,"S. cerevisiae deletion strains, locus YPR119W, strain clb2, hits give low values",0.983
same,normalized growth,"S. cerevisiae deletion strains, locus YPR141C, strain kar3, hits give low values",0.951
same,normalized growth,"S. cerevisiae deletion strains, locus YPR163C, strain tif3, hits give low values",0.99
same,normalized growth,"S. cerevisiae deletion strains, locus YPR167C, strain met16, hits give low values",0.984
same,normalized growth,"S. cerevisiae deletion strains, strain wtn01, hits give low values",0.977
same,normalized growth,"S. cerevisiae strains, strain wild type, hits give low values",0.985
